# Data taken from PubChem BioAssay AID2501 (Southern Research Specialized Biocontainment Screening …, 2010).
# The campaign covered roughly 2,200 compounds. About 1,200 (55%) were called active. No cut-off is given here; in the data, nearly all actives have IC50 up to about 92 µM. So high a share suggests a set chosen from earlier hits. The list shows a part of the results.
# Test: counter assay for TAg ATPase ADP read-out – biochemical, ADP-Hunter, fluorescence, counter-screen (AID 2501);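 note: purified T antigen ATPase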
# Conditions: series mostly up to 100 µM
row,SMILES,IC50
1,Cc1nc(Cl)cc(N/N=C/c2ccc(O)cc2)n1,4.8 µM (active)
2,Cc1ccc(-n2c(-c3cc(-c4ccco4)[nH]n3)n[nH]c2=S)c(Br)c1,inactive
3,Cc1ccc2c(cnn2C(=O)CCC(=O)NCc2ccccc2Cl)c1,inactive
4,Cc1ccc(NC(=O)CNC(=O)c2cccs2)nc1,inactive
5,C/C(=N/NC(=O)CSc1nc2ccccc2n1C)c1ccc(O)cc1,6.92 µM (active)
6,CC(=O)N(c1ccc2oc(=O)sc2c1)S(=O)(=O)c1ccccc1,62.1 µM (active)
7,CN1C(=O)NC(c2ccc(O)cc2)C2=C1CN(c1ccc(O)cc1)C2=O (stereo unspecified),4.84 µM (active)
8,COc1ccc(N2CSC3=C(C#N)C(c4ccc(OC)c(OC)c4)CC(=O)N3C2)c(OC)c1 (stereo unspecified),24.8 µM (active)
9,COc1cccc(C(c2nnnn2Cc2ccco2)N2CCN(Cc3ccccc3)CC2)c1OC (stereo unspecified),inactive
10,N#Cc1c(-c2ccccc2)nc(SCC(=O)N2c3ccccc3Sc3ccccc32)[nH]c1=O,inactive
11,O=C1C2C3C=CC(CC3)C2C(=O)N1/N=C/c1ccc(O)c(O)c1 (stereo unspecified),5.65 µM (active)
12,COc1ccc(NC2CCCN(C(=O)c3ccncc3)C2)cc1 (stereo unspecified),12 µM (active)
13,O=c1oc2cc(O)ccc2c2ccccc12,8.47 µM (active)
14,COc1ccc2[nH]c(=O)c(CNc3ccccc3OC)cc2c1,inactive
15,COCCNC(=O)Nc1ccc2nc(-c3ccco3)c(-c3ccco3)nc2c1,inactive
16,CCn1c(/C=C/c2ccc(O)c(O)c2)nc2ccccc2c1=O,64.8 µM (active)
17,CN(CC(=O)Nc1ccccc1Br)C(=O)c1cc(S(=O)(=O)N(C)C)ccc1N1CCCC1,inactive
18,CCCCC/C=C\C/C=C\C/C=C\C/C=C\CCCC(=O)O,inactive
19,COc1cc(C(=O)Nc2ccc(N(C)C)cc2)cc(OC)c1OC,5.06 µM (active)
20,CCSc1nc2ccccc2n1CC(=O)OC,inactive
21,COc1cc(C(=O)N/N=C(\C)Cn2nc([N+](=O)[O-])cc2C)ccc1O,16.1 µM (active)
22,COc1cc(O)c(C(C)=O)c(CC(=O)O)c1,inactive
23,Oc1ccc(-c2nc3ccccn3c2NCc2ccco2)cc1,3.24 µM (active)
24,Cc1nonc1C(=O)N/N=C/c1ccc(O)c(O)c1,2.13 µM (active)
25,CCN(C(=O)CN1CCN(c2cccc(Cl)c2)CC1)c1c(N)n(Cc2ccccc2)c(=O)[nH]c1=O,inactive
26,CS(=O)(=O)N1CCc2cc(C(=O)Nc3ccc(O)cc3)ccc21,7.2 µM (active)

row,SMILES,IC50
1,CCCc1cc(C(N)=O)c(NC(=O)c2ccoc2C)s1,inactive
2,COc1ccc(Nc2ccc(Cl)cc2)c(C(=O)O)c1,9.23 µM (active)
3,O=c1nc2s/c(=C\c3ccco3)c(=O)n2nc1Cc1ccc(F)cc1,inactive
4,COc1cccc(C=Nc2ccc(N3CCOCC3)cc2)c1O,5.29 µM (active)
5,CCOC(=O)c1ccc(NC(=O)CC2NCCNC2=O)cc1 (stereo unspecified),inactive
6,Cc1ccc(/C=N/n2c(-c3ccco3)n[nH]c2=S)cc1,16.5 µM (active)
7,CCOc1cc(/C=N/NC(=O)N/N=C/c2ccc(O)c(OCC)c2)ccc1O,2.03 µM (active)
8,CC(Nc1ccc(N2CCOCC2)cc1)C(=O)N1c2ccccc2CC1C (stereo unspecified),8.86 µM (active)
9,CCC[n+]1c2ccccc2cc2ccccc21,inactive
10,O=C1CCCCN1CCC(=O)N1CCCC(Nc2ccccc2)C1 (stereo unspecified),inactive
11,O=S(=O)(Nc1ccc(O)cc1)c1cccc2cccnc12,4.75 µM (active)
12,OC1CCN(C(=S)Nc2ccc(Nc3ccccc3)cc2)CC1,2.9 µM (active)
13,Cc1ccc(C2(CCNCc3ccco3)CCOC(C(C)C)C2)cc1 (stereo unspecified),inactive
14,CNC(=O)c1ccc(-c2sc3nc(N4CCOCC4)c4c(c3c2N)CCCC4)o1,14.8 µM (active)
15,O=c1c(-c2ccc(O)cc2)coc2cc(OC3OC(CO)C(O)C(O)C3O)ccc12 (stereo unspecified),12.9 µM (active)
16,C=CCN1CCN(C(=O)c2c(-c3ccccc3)noc2C)CC1,inactive
17,CCc1cc(N2CCOCC2)cc2c1[nH]c1ccccc12,6.15 µM (active)
18,O=C(CCOc1ccccc1)N1CCN(c2ccc(O)cc2)CC1,3.56 µM (active)
19,CCOC(=O)NC(=O)C(=CNc1cccc(C)c1)C(=O)NC(=O)OCC,inactive
20,CNC(=O)CS(=O)CC(=O)Nc1cc(OCCOC)c(Cl)cc1Cl (stereo unspecified),inactive
21,Cc1cc2nc3ccc(N(C)C)cc3nc2cc1N,90.6 µM (active)
22,Cc1cc(C(=O)c2cccs2)c(N)s1,32.8 µM (active)
23,Cc1nnc(N/N=C/c2c(O)n(-c3cccc(C(F)(F)F)c3)c(=O)c3ccccc23)[nH]c1=O,8.07 µM (active)
24,O=C(CC(Sc1ccc(Br)cc1)C(=O)O)c1ccc(Br)cc1 (stereo unspecified),inactive
25,COc1ccc(NC(=O)CSc2nc(NS(=O)(=O)c3ccc(C)cc3)cc(=O)[nH]2)cc1,inactive
26,CCNC(=S)Nc1cc(OCC)c(N2CCOCC2)cc1OCC,4.1 µM (active)

row,SMILES,IC50
1,C/C(=N/OC(=O)C1CC1)c1cc(-c2ccc(Cl)cc2)no1,inactive
2,COc1ccc(N2C3=C(CC4=C2CCCC4=O)C(=O)CCC3)cc1,inactive
3,NC(=O)NCCCC(=O)OCC(=O)c1ccc2ccccc2c1,inactive
4,O=C1ON=C(c2ccccc2)/C1=C/c1ccccc1,inactive
5,Nc1ccc(OCCCc2c(N)nc(N)nc2N)cc1,6.58 µM (active)
6,COc1cc(OC)c(C2CC(=O)N3CN(c4ccc(C)cc4)CSC3=C2C#N)cc1OC (stereo unspecified),68 µM (active)
7,Nc1ccc(-c2nc3c(Cl)cc(N)cc3[nH]2)cc1,4.91 µM (active)
8,O=C(O)c1cccc(S(=O)(=O)Nc2ccc3oc(=O)sc3c2)c1,inactive
9,Cc1cc(OCC(=O)N(C)c2ccccc2)cc2c1C(=O)CC(C)(C)O2,inactive
10,COc1ccc(C(=O)/C=C(\C)Nc2ccc(NC(C)=O)cc2)cc1,17.8 µM (active)
11,O=C(O)/C=C/c1ccc(O)cc1,8.81 µM (active)
12,COc1ccc2c(c1OC)C(=O)N(c1ccc(O)cc1)C2,2.39 µM (active)
13,CCOc1ccccc1N1CSC2=C(C#N)C(c3c(OC)ccc4ccccc34)CC(=O)N2C1 (stereo unspecified),81.2 µM (active)
14,CCCc1cc(C(=O)N2CCCC(C(=O)c3cccc4ccccc34)C2)n(C)n1 (stereo unspecified),inactive
15,CN(C)c1ccc(NC(=O)c2cccc(N3C(=O)CCC3=O)c2)cc1,6.4 µM (active)
16,Cc1cc2c(n1-c1ccc(C(=O)O)cc1)CCCCC2,inactive
17,O=c1cc(CN2CCN(c3ccc(O)cc3)CC2)nc2scc(-c3ccccc3)n12,9.38 µM (active)
18,CC(C)CC(NC(=O)CC12CC3CC(CC(C3)C1)C2)C(=O)NC1=NCCS1 (stereo unspecified),inactive
19,Cc1cc2cc3c(N)[nH]nc3nc2cc1C,6.68 µM (active)
20,Cc1[nH]nc(Nc2ccc(O)cc2)c1[N+](=O)[O-],3.93 µM (active)
21,COc1cc(SC)ccc1C(=O)N1CCN(c2ccc(O)cc2)CC1,5.86 µM (active)
22,CN1c2ccc(C=O)c3c(C=O)ccc(c23)N(C)C1(C)C,17.5 µM (active)
23,CN(C)c1ccc(NC(=S)NCC2CCCO2)cc1 (stereo unspecified),7.16 µM (active)
24,COc1cc(SC#N)ccc1N=Cc1c(C)[nH]n(-c2ccc(C)cc2)c1=O,inactive
25,N=C1/C(=C\c2ccc(Br)o2)C(=O)N=C2SC(CC(=O)N3CCCCC3)=NN12,inactive
26,OC(COc1ccc2cc(Br)ccc2c1)CN1CCCC1 (stereo unspecified),inactive

row,SMILES,IC50
1,COc1ccc(CNC(=S)N/N=C/c2ccc(O)c(OC)c2)cc1,7.64 µM (active)
2,O=C1CSC(=S)N1/N=C/c1ccc(O)c([N+](=O)[O-])c1,inactive
3,NNc1nc(-c2ccccc2)nc(-c2ccccc2)c1Br,inactive
4,CN(C(=O)c1ccccc1C(=O)OCC(=O)NCc1cccs1)C1CCCCC1,44.1 µM (active)
5,Cc1cccc(-n2c3nc(=O)[nH]c(=O)c-3cc3cc([N+](=O)[O-])ccc32)c1,inactive
6,CC1CCCN(c2ccc(N)cc2C(N)=O)C1 (stereo unspecified),3.15 µM (active)
7,Cc1cc(NC(=O)c2noc3c2CCCCC3)no1,inactive
8,CCN(CC)c1ccc(NC(=O)COC(=O)c2cccs2)cc1,7.51 µM (active)
9,FC(F)(F)C1CCCN(c2nsc3ccccc23)C1 (stereo unspecified),inactive
10,Cc1ccccc1NC(=O)CSc1nnc(-c2ccco2)c(-c2ccco2)n1,inactive
11,Cc1c(N2C(=O)/C(=C\c3ccccc3O)SC2=S)c(=O)n(-c2ccccc2)n1C,54.7 µM (active)
12,CC1=NN(c2cccc(C(=O)O)c2)C(=O)/C1=C\C=C\c1ccco1,inactive
13,CCN1/C(=C/C=C/c2sc3ccccc3[n+]2CC)Sc2ccccc21,inactive
14,Nc1nc[nH]c(=O)c1N=Cc1ccccc1,12.2 µM (active)
15,COc1cc(/C=N\NC(=O)C2CC3C=CC2C3)ccc1O (stereo unspecified),7.58 µM (active)
16,O=C1C=CC(=O)N1c1ccc(O)cc1,inactive
17,Brc1ccc(-c2n(-c3ccccn3)c3ccccc3[n+]2-c2ccccn2)cc1,inactive
18,CCc1c(C(=O)c2ccc(Cl)cc2)oc2c(C)c3oc(=O)cc(C)c3cc12,inactive
19,Cc1ccc(C(C)NC(=S)NCc2ccc(F)cc2)cc1C (stereo unspecified),33.9 µM (active)
20,COc1cc(Cn2c(-c3ccc(O)c(OC)c3)nc3ccccc32)ccc1O,0.9 µM (active)
21,Cc1cccc(-c2ncc(CN3CCCC(CO)(Cc4ccccc4C)C3)cn2)c1 (stereo unspecified),inactive
22,Cc1ccc2oc(=O)c(/C=C(\O)CC(C)C)nc2c1,4.38 µM (active)
23,CN=c1scc(-c2ccco2)n1/N=C/c1ccc(O)c(O)c1,8.2 µM (active)
